Test [1] addresses Thyrotropin-releasing hormone receptor (Homo sapiens) (UniProt P34981). Kind of test: qHTS assay to identify small molecule agonists of the thyrotropin-releasing hormone receptor (TRHR) signaling pathway (AID 1346891; calls by dose curve;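 further: HEK293 cells expressing TRHR with calcium dye readout; series mostly up to about 58 µM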). The essentials:
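In 1536-format, 1500 TRHR-Hek293 cells per well grew 18 h, took up calcium dye for 2 h at 37 °C, received compound, and were read kinetically; 15-point titrations, triplicates.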

A short description of test [2]: Human pregnane X receptor (PXR) small molecule agonists, qHTS cell viability counter screen (AID 1346977). Further: nearly all actives have a fitted effect of over 50% in size. The essentials: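 Readout is CellTiter-Fluor fluorescence from PXR-Luc HepG2 cells. Plated cells rested 5hr, then were treated with compounds for 24hr at 37C and 5% CO2, with reagent present during the last hour.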
For orientation: In qHTS, concentration-response curves come from the screen itself.

The nature of test [3]: Caspase-3/7 induction in HepG2 cells by small molecules, qHTS assay (AID 1346978). Further: nearly all actives have a fitted effect of over 15% in size. The essentials: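 Caspase-3/7 induction was measured by Caspase-Glo 3/7 luminescence (30 min, room temperature) after a 17 hr compound exposure of wild-type HepG2 cells seeded at 2,000 per well and pre-incubated 5 hr.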
Test [4] is described as follows: Caspase-3/7 induction in CHO-K1 cells by small molecules, qHTS assay (AID 1346980). Further: nearly all actives have a fitted effect of over 15% in size. The method, boiled down: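 Luminescent Caspase-Glo 3/7 read (30min, room temperature) quantified apoptosis induction. Cells were wild-type CHO-K1, treated with compound for 17hr at 37 C and 5% CO2.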
The nature of test [5]: Caspase-3/7 induction in HepG2 cells by small molecules, qHTS cell viability counter screen (AID 1346981). Further: series mostly up to about 92 µM; nearly all actives have a fitted effect of over 30% in size. The method, boiled down: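 In this quantitative HTS counter screen, compounds delivered in DMSO were left on unmodified HepG2 cells for 16 hr at 37 C. Viability was then determined fluorometrically with CellTiter-Fluor, in parallel with caspase-3/7 induction in the same wells.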

Test [6] concerns the target Nuclear receptor subfamily 1 group I member 2 (Rattus norvegicus) (UniProt Q9R1A7). The test can be described thus: Rat pregnane X receptor (rPXR) activation by small molecules, qHTS assay (AID 1346983). Further: nearly all actives have a fitted effect of over 20% in size. Further: potency means the concentration at half of the fitted maximal effect. Particulars: rPXR luciferase reporter cells, One-Glo luminescence, 24 h; max activation: stronger effect = higher value. The essentials:
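Luminescent readout (One-Glo luciferase, 30 min room temperature) followed 24 hr compound treatment at 37 C of rPXR cells plated 2,000 per well and preincubated 5hr; qHTS format with compounds delivered in DMSO.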

Test [7] addresses Nuclear receptor subfamily 1 group I member 2 (Homo sapiens) (UniProt O75469). The test can be described thus: CYP3A4 induction through human pregnane X receptor (PXR) by small molecules, qHTS assay (AID 1346984). Further: nearly all actives have a fitted effect of over 40% in size. The method, boiled down:
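Induction measured in HepG2-based DPX-2 cells co-expressing human PXR and a CYP3A4 promoter-driven luciferase. After a 24-hour compound exposure, cells received CYP3A4 luciferin substrate at 3uM final for 3 hours, and light output was then recorded.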

Test [8] has the same target. The test can be described thus: Human pregnane X receptor (PXR) activation by small molecules, qHTS assay (AID 1346985). Further: nearly all actives have a fitted effect of over 40% in size. Further: potency means the concentration at half of the fitted maximal effect. The method, boiled down: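 DPX-2 cells (HepG2 co-transfected with a PXR response element and a CYP3A4-promoter luciferase construct) were seeded at 2,000 per well, rested 5 hr at 37C, then exposed to DMSO-dissolved compounds for 24 hr. Activation was read as luciferase luminescence.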

Test [9] deals with Acetylcholinesterase (Homo sapiens) (UniProt P22303). The test can be described thus: Acetylcholinesterase (AChE) small molecule antagonists: colormetric cell-based qHTS assay (AID 1347395; calls by dose curve; further: nearly all actives have a fitted effect of over 30% in size). The method, boiled down: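 Neuroblastoma line SH-SY5Y supplied the enzyme; cells were preincubated with compound for 30 min at 37 C and 5% CO2. Acetylthiocholine with DTNB was then added for 90 min at 37 C, and thiocholine was measured by colour.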

Test [10] has the same target. Kind of test: Acetylcholinesterase (AChE) small molecule antagonists: enzyme-based qHTS assay (AID 1347397; calls by dose curve; further: nearly all actives have a fitted effect of over 55% in size). Particulars: Potency: AChE enzyme activity inhibition. The method, boiled down: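 Colorimetric DTNB readout of acetylthiocholine hydrolysis, 10 min at room temperature, after 30 min room-temperature exposure of 50 mU/mL recombinant human enzyme to compound; DMSO vehicle control.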

Test [11] shares this target. Kind of test: Acetylcholinesterase (AChE) small molecule antagonists: fluorescence cell-based qHTS assay (AID 1347398; calls by dose curve; further: nearly all actives have a fitted effect of over 50% in size; further: potency means the concentration at half of the fitted maximal effect). The following applies: Potency: AChE activity. The method, boiled down: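 Cellular AChE activity read as thiocholine from acetylthiocholine hydrolysis, detected by Thiolite Green fluorescence at 490/520 nm after 40 min at room temperature. Compounds were pre-incubated 30 min at 37 C on adherent SH-SY5Y cells.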

Test [12] shares this target. The test can be described thus: Acetylcholinesterase (AChE) small molecule antagonists: enzyme-based qHTS assay with human liver microsomes (AID 1347399; calls by dose curve; further: nearly all actives have a fitted effect of over 60% in size). The following applies: Potency: qHTS inhibition. The essentials:
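Recombinant human AChE (50 mU/mL in the enzyme mix) and human liver microsomes (0.25 mg/mL final) were preincubated with compound and NADPH (0.25 mg/mL final) for 30 min at 37 C. Acetylthiocholine/DTNB was then added; thiocholine was read colorimetrically after 10 min at room temperature.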

In test [13] the target is Cytochrome P450 2D6 (Homo sapiens) (UniProt P10635). Kind of test: Cytochrome P450 Family 2 Subfamily D Member 6 (CYP2D6) small molecule antagonists: luciferase reporter qHTS assay (AID 1671196). Further: nearly all actives have a fitted effect of over 50% in size. Further: potency means the concentration at half of the fitted maximal effect. The method, boiled down: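 Test chemicals meet CYP2D6 plus proluciferin substrate (10 min, RT); NADPH regenerating solution then drives turnover for 1 h. Detection reagent halts the reaction; luminescence measured after 20 min.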
(In general: In a reporter assay the amount or activity of a reporter protein is the signal.)

The target of test [14] is Cytochrome P450 2C19 (Homo sapiens) (UniProt P33261). The test can be described thus: Cytochrome P450 Family 2 Subfamily C Member 19 (CYP2C19) small molecule antagonists: luciferase reporter qHTS assay (AID 1671197). Further: nearly all actives have a fitted effect of over 65% in size. Further: potency means the concentration at half of the fitted maximal effect. The method, boiled down:
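P450-Glo CYP2C19 screening system; proluciferin substrate; DMSO compound stocks; 10 min RT preincubation; NADPH regeneration, 1 h at 37C; luciferin detection reagent, 20 min RT; luminescence as RLU.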

Test [15] deals with Cytochrome P450 2C9 (Homo sapiens) (UniProt P11712). Kind of test: Cytochrome P450 Family 2 Subfamily C Member 9 (CYP2C9) small molecule antagonists: luciferase reporter qHTS assay (AID 1671198). Further: nearly all actives have a fitted effect of over 50% in size. Further: potency means the concentration at half of the fitted maximal effect. The method, boiled down:
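Enzyme-substrate mix preincubated with compound 10 min at room temperature; reaction started with NADPH regeneration solution, 1 h 37C. Luminescent luciferin product read after 20 min detection reagent.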

For test [16], the target named is Cytochrome P450 1A2 (Homo sapiens) (UniProt P05177). Kind of test: Cytochrome P450 Family 1 Subfamily A Member 2 (CYP1A2) small molecule antagonists: luciferase reporter qHTS assay (AID 1671199). Further: nearly all actives have a fitted effect of over 50% in size. Further: potency means the concentration at half of the fitted maximal effect. The essentials: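 Steps: enzyme-substrate mix dispensed; test compounds and furafylline control pinned in; 10 min room temperature; NADPH regeneration solution added, 1 h; reaction stopped with luciferin detection reagent; luminescence read after 20 min.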

Test [17] addresses Voltage-gated inwardly rectifying potassium channel KCNH2 (Homo sapiens) (UniProt Q12809). The test can be described thus: Human Ether-a-go-go-Related Gene (hERG) channel small molecule antagonists: fluorescence cell-based qHTS assay (AID 1671200). The method, boiled down: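 Measured: Tl+ flux via fluorescence (480/540 nm) in hERG-expressing U2OS cells after 1 h dye loading at room temperature.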
For orientation: hERG is a cardiac potassium channel; its block is linked to QT prolongation.

Test [18] has as its target Nuclear receptor subfamily 1 group I member 2 (Homo sapiens) (UniProt O75469). Kind of test: Human pregnane X receptor (PXR) small molecule agonists, qHTS assay (AID 1346982). Further: nearly all actives have a fitted effect of over 35% in size. Further: potency means the concentration at half of the fitted maximal effect. The essentials: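 Reporter HepG2 cells expressing PXR-Luc are cultured in charcoal-stripped FBS (5%), treated with compounds for 24 hr at 37 C, and assayed by ONE-Glo luminescence after 30 min at room temperature.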

Test [19] concerns the target Cytochrome P450 3A4 (Homo sapiens) (UniProt P08684). The test can be described thus: Cytochrome P450 Family 3 Subfamily A Member 4 (CYP3A4) small molecule antagonists: luciferase reporter qHTS assay (AID 1671201). Further: nearly all actives have a fitted effect of over 50% in size. Further: potency means the concentration at half of the fitted maximal effect. The method, boiled down: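 Setup: enzyme-substrate mix, compound pin transfer, 10 min RT. Reaction: NADPH regeneration solution, 1 h RT. Readout: detection reagent stops turnover, luminescence measured after 20 min, expressed in relative luminescence units.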

A short description of test [20]: Caspase-3/7 induction in CHO-K1 cells by small molecules, qHTS cell viability counter screen (AID 1346979). Further: nearly all actives have a fitted effect of over 35% in size. The essentials:
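To flag cytotoxic compounds, treated CHO-K1 wild-type cells were given CellTiter-Fluor at 16hr and read fluorescently after 1hr at 37C; the caspase-3/7 luminescence was measured in these same wells.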

Each structure is given as a SMILES string. A number with no mark means an inactive call. Inconclusive results are not listed. Calls of active or inactive are those of the source. Unless noted, the call rests on the fitted dose curve; in most records, active means well fitted curve in the direction sought with a large enough effect in the repeat runs; inconclusive means weak or mixed curves; inactive means no such curve, though single readings can be large; an effect the other way counts as inactive or inconclusive.
On the % scale 0 is the no-effect control and ±100 the full control effect.

Sequence of Cytochrome P450 2D6 (Homo sapiens) (P10635 whole entry, looked up): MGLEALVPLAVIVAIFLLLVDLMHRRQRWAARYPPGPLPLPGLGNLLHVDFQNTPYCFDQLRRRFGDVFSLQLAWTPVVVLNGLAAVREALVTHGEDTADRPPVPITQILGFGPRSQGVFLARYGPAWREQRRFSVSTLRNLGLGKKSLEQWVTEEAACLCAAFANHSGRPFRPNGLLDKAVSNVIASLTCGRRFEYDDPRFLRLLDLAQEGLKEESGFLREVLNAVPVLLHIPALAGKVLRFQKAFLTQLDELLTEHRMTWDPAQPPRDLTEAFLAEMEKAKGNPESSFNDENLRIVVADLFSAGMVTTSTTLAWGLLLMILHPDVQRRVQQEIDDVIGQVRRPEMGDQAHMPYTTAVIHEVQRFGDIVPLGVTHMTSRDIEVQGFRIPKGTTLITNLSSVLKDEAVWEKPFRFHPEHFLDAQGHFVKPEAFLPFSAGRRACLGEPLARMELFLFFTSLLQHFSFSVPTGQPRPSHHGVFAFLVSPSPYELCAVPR
Sequence of Voltage-gated inwardly rectifying potassium channel KCNH2 (Homo sapiens) (Q12809 whole entry, looked up): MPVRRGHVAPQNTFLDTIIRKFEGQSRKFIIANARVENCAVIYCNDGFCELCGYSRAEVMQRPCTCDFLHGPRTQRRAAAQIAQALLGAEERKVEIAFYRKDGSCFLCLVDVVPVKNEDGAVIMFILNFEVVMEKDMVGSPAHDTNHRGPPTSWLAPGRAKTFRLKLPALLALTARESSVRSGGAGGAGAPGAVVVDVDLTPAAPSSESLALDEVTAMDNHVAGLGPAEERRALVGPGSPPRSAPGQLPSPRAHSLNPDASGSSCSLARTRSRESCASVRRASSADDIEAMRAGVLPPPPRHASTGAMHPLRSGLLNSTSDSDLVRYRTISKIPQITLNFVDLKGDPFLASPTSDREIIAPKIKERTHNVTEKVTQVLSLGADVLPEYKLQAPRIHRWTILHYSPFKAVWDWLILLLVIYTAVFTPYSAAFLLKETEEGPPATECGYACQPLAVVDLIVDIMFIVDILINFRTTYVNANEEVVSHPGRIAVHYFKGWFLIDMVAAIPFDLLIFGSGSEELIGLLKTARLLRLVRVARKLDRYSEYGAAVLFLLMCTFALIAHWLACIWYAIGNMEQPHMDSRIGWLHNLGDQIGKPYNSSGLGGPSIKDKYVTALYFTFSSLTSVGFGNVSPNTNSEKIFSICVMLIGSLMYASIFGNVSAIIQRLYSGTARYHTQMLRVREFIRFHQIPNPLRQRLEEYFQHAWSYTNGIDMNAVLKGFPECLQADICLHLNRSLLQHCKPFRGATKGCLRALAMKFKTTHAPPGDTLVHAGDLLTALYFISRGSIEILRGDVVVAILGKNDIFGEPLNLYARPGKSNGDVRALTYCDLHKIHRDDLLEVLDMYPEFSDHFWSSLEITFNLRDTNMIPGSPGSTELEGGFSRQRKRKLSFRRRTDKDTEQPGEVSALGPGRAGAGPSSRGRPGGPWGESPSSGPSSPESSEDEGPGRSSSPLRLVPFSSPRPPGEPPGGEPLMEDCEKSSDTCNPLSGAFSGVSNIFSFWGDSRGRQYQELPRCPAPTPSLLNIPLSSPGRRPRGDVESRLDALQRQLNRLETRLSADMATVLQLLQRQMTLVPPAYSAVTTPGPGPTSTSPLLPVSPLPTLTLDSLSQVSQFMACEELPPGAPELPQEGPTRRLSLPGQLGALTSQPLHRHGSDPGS
Sequence of Nuclear receptor subfamily 1 group I member 2 (Homo sapiens) (O75469 whole entry, looked up): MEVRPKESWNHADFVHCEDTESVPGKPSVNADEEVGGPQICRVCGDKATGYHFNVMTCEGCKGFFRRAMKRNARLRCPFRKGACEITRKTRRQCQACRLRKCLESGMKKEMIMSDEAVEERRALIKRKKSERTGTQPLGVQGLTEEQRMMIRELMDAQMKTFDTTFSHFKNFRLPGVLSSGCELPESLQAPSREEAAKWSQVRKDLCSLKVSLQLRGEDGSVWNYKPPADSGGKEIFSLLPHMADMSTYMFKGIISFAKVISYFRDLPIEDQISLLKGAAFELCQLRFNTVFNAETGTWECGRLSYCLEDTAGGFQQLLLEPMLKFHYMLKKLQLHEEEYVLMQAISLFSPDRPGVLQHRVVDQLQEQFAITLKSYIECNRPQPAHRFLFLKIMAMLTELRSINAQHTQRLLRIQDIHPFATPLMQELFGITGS
Sequence of Acetylcholinesterase (Homo sapiens) (P22303 whole entry, looked up): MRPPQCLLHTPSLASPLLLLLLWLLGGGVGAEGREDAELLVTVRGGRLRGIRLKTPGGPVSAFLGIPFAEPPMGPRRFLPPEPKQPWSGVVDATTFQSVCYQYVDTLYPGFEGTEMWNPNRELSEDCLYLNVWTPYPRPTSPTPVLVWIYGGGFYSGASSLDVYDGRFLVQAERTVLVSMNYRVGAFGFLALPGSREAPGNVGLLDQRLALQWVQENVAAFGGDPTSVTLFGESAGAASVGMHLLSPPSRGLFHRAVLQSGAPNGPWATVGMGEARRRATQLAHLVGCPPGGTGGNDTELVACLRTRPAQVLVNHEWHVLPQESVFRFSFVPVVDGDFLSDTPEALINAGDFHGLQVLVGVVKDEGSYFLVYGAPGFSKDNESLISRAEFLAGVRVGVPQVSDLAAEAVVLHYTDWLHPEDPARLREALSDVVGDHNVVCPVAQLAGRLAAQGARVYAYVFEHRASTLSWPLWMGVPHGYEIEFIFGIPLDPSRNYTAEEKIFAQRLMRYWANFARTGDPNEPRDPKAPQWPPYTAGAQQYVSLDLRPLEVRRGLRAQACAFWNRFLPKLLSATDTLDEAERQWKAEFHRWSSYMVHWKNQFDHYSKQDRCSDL
Sequence of Thyrotropin-releasing hormone receptor (Homo sapiens) (P34981 whole entry, looked up): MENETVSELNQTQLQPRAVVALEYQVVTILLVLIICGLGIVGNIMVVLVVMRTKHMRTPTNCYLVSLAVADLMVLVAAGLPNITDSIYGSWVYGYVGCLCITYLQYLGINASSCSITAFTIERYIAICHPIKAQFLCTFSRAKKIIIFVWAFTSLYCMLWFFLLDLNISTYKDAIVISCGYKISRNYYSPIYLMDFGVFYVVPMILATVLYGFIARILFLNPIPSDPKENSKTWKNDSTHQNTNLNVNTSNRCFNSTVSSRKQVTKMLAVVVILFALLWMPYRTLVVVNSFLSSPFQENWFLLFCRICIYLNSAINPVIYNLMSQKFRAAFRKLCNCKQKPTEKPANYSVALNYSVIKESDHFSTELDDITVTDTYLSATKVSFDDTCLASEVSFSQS
Sequence of Cytochrome P450 2C9 (Homo sapiens) (P11712 whole entry, looked up): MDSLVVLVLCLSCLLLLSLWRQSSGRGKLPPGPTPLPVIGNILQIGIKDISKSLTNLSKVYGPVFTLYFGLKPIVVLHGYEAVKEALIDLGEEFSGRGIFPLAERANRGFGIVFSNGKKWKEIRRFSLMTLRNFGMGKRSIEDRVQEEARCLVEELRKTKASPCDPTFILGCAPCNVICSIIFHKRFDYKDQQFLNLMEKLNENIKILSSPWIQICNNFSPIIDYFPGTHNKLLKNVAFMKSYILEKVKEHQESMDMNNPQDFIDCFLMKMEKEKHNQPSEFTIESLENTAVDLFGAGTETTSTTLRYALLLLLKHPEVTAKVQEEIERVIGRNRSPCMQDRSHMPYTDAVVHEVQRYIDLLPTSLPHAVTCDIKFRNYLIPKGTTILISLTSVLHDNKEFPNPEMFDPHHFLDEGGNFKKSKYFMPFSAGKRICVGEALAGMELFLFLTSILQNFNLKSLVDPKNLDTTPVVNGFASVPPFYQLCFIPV
Sequence of Cytochrome P450 2C19 (Homo sapiens) (P33261 whole entry, looked up): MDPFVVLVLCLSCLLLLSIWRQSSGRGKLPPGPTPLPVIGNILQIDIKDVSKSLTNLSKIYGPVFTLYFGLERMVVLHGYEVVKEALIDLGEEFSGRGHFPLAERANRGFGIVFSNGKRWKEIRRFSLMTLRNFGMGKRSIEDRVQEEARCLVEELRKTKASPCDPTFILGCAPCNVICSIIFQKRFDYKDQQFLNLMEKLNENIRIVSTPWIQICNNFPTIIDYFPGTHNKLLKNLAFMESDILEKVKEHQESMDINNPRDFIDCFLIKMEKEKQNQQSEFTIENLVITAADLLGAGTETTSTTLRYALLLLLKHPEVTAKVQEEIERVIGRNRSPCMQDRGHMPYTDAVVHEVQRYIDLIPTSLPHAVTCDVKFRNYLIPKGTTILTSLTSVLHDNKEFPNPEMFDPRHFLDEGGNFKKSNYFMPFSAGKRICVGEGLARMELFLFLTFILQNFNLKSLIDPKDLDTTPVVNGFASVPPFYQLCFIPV
Sequence of Cytochrome P450 3A4 (Homo sapiens) (P08684 whole entry, looked up): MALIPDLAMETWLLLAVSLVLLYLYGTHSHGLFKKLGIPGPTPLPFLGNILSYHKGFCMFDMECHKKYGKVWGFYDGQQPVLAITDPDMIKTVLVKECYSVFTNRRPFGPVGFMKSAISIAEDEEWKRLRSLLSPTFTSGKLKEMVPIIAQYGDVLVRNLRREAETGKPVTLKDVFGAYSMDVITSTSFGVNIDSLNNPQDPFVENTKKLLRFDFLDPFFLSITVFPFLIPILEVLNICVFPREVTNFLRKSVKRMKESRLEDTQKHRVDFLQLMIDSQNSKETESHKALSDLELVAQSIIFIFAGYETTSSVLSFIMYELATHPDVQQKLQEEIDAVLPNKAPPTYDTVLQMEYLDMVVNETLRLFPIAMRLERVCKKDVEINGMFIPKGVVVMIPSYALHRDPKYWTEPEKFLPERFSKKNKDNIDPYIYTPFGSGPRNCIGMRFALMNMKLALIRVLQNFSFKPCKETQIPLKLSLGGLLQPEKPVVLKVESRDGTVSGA
Sequence of Nuclear receptor subfamily 1 group I member 2 (Rattus norvegicus) (Q9R1A7 whole entry, looked up): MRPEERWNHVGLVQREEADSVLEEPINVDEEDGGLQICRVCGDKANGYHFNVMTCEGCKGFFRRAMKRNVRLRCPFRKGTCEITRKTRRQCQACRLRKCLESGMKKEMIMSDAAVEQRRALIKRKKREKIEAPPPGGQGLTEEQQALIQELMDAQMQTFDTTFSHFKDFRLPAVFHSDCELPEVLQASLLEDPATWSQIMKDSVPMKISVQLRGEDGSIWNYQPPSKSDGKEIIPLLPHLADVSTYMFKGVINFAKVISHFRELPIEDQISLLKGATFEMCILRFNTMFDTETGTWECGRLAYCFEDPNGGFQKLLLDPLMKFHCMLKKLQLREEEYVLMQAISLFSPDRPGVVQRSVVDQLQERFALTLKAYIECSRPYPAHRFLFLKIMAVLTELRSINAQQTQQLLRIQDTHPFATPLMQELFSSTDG

Consider `CCCCCCCCCC(=O)O[C@H]1CC[C@H]2[C@@H]3CCC4=CC(=O)CC[C@@H]4[C@H]3CC[C@]12C`, for which the Potency result in test [1], in test [2], in test [3], in test [4], in [5] and in test [7] was “inactive” in each case. For the same molecule, the Potency entry in test [8], in test [9], in test [10], in test [11], in test [12] and in test [13] was “inactive” each time. Besides, the Potency entry in test [16] and in test [17] was “inactive” throughout. Besides, the max activation in test [6] was -0.997%. Also, the Potency in test [14] was 21.9 µM (active); in test [15], 15.5 µM (active).

In the case of `N#CCc1ccccc1`, the Potency entry in test [1], in test [2], in test [3], in [4], in test [5] and in test [18] was “inactive” each time. In addition, the Potency entry in test [9], in test [10], in test [11], in test [12], in test [14] and in test [15] was “inactive” in each case. The Potency result in test [17] and in [19] was “inactive” in each case.

Turning to `Cn1cc[n+](C)c1` (tested in a mixture with another compound), the Potency result in test [1], in test [2], in [3], in [4], in test [5] and in [18] was “inactive” each time. Moreover, the Potency result in [9], in test [10], in test [11], in test [13], in test [15] and in [16] was “inactive” in each case. In addition, the Potency result in test [19] was “inactive”.

With `O=C(NCc1cccnc1)Nc1ccc([N+](=O)[O-])cc1`, the Potency result in [1], in test [2], in [3], in test [4], in [5] and in [18] was “inactive” each time. Further, the Potency entry in [9], in test [10], in [11], in test [12] and in [17] was “inactive” each time. The Potency in [13] is 35.6 µM (active); in [14], 2 µM (active); in [15], 5.03 µM (active); in test [16], 17.8 µM (active); in test [19], 0.796 µM (active).

In the case of `O=C1CN=C(c2ccccc2)c2cc(Cl)ccc2N1CC1CC1`, the Potency result in [1], in [2], in [3], in test [4], in test [5] and in test [9] was “inactive” each time. Moreover, in [12], the Potency result was “inactive”. The Potency in [18] was 25.5 µM (active); in [6], 11.2 µM (active); in [8] it was 2 µM (active); in test [11] it was 29.7 µM (active); in test [14], 6.64 µM (active); in [15], 26.4 µM (active).

As to `Cc1ccccc1CCl`, the Potency entry in test [1], in test [2], in [3], in test [20], in test [5] and in test [18] was “inactive” in each case. Further, the Potency entry in [9], in [10], in test [11], in [12], in [13] and in test [14] was “inactive” in each case. Further, the Potency result in test [15], in test [16], in [17] and in [19] was “inactive” in each case.

Turning to `C=CC(=O)OC`, the Potency entry in test [1], in test [2], in [3], in test [4] and in [5] was “inactive” in each case.

Consider `COC(=O)C(Br)CBr` (stereo not drawn), for which the Potency entry in test [1], in test [2], in test [3], in test [4], in test [5] and in test [18] was “inactive” each time. For the same molecule, the Potency result in test [9], in [10], in test [11], in test [13], in [15] and in test [17] was “inactive” throughout. In test [19], the Potency entry is “inactive”. The Potency in test [16] was 35.6 µM (active).
